Rows were chosen to be rich in hits. Some 11% of all compounds tested hit in one or more screens of this group.
G9a inh = G9a (human) methyltransferase inhibition; G9a H3K9 monomethylation, AlphaScreen, 2 h; AID 504332; 350,000 tested, 8.8% active; Potency, µM (titrated, usually from 102 µM), for the others: at the top dose activity, negative = inhibition, actives largely listed as inhibitors; also: potency is read from the fitted curve at half-maximal effect; % is scaled to controls: 0 for no effect and ±100 for the full control effect; nearly all actives have a fitted effect of over 75% in size
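G9a (20 nM) preincubated 15 min RT with compounds, then 500 nM biotinylated H3K9 peptide and 20 uM SAM added; 2 h RT reaction. Monomethyl-H3K9 product detected by AlphaScreen with anti-H3K9me1 antibody, streptavidin donor and anti-rabbit IgG acceptor beads.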
PI5P4K alpha inh = PI5P4K alpha (human) kinase inhibition; PI5P4Kalpha enzyme, ADP-Glo luminescence, 60 min; active compounds read low; AID 652105; P48426; max response, %; 330,000 tested, 1.2% active; active = max response of -50% or lower; inconclusive = between -30% and -50%; inactive = -30% or higher; also: value at the top dose of about 77 µM; % is scaled to controls: 0 for no effect and ±100 for the full control effect
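Compounds were pin-transferred onto PI5P4Kalpha and substrate in HEPES pH 7.4 buffer with EGTA, CHAPS and 5% DMSO. ATP (5 microM final) started the reaction, which ran 60 minutes at room temperature before ADP-Glo detection.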
JMJD2A Tudor inh = JMJD2A Tudor domain (human) inhibition; AlphaScreen JMJD2A-Tudor / H3K4me3 peptide binding; Potency, µM (highest dose often 114 µM), inactives show at the top dose activity change, negative = inhibition, hits mostly inhibitors; O75164; 390,000 tested, 4.4% active; also: potency is read from the fitted curve at half-maximal effect; % is scaled to controls: 0 for no effect and ±100 for the full control effect; nearly all actives have a fitted effect of over 50% in size
HP1b chromo inh = HP1-beta chromodomain-methylated histone interaction inhibition. AlphaScreen HP1-beta / biotin-H3K9me3 peptide binding. 390,000 tested, 0.56% active. Potency, µM (top dose mostly 114 µM), inactives show at the top dose activity change, negative = inhibition, actives largely listed as inhibitors. P83916; also: potency is read from the fitted curve at half-maximal effect; nearly all actives have a fitted effect of over 70% in size
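HP1-beta protein (50 nM final) preincubated 30 min at room temperature with biotinylated H3(1-18)K9me3 peptide (50 nM) in PBS pH 7.4, 0.01% Tween-20, then compound added for 30 min. AlphaScreen streptavidin donor/nickel chelate acceptor beads (10 ug/mL final), 30 min dark, luminescence read.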
BAZ2B inh = BAZ2B (human) inhibition; 360,000 tested, 4.4% active; Potency, µM (top dose mostly 114 µM), for inactives: at the highest dose activity change, negative = inhibition, usual class: inhibitors; AlphaScreen BAZ2B-H3K14Ac peptide displacement; also: potency is read from the fitted curve at half-maximal effect; % is scaled to controls: 0 for no effect and ±100 for the full control effect; nearly all actives have a fitted effect of over 60% in size
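In this displacement format the biotinylated H3(5-23) peptide acetylated at Lys14 serves as ligand at 50 nM, with BAZ2B at 50 nM in PBS pH 7.4 containing 0.01% Tween-20. Donor and acceptor beads are 10 ug/mL final.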
L3MBTL1 block = L3MBTL1 (human) inhibition. 230,000 tested, 0.66% active. Q9Y468. AlphaScreen L3MBTL1–H3K9me1 peptide binding. AID 485360. Potency, µM (doses to about 57.1 µM), for inactives: at the top dose activity, negative = inhibition, most hits filed as inhibitors; also: potency is read from the fitted curve at half-maximal effect; % is scaled to controls: 0 for no effect and ±100 for the full control effect; nearly all actives have a fitted effect of over 60% in size
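AlphaScreen assay: L3MBTL1 (50 nM final) was preincubated 30 min at room temperature with biotinylated H3(1-15)K9me1 peptide (75 nM final), then 30 min with library compounds; streptavidin donor and nickel chelate acceptor beads (10 ug/mL final) added, 30 min dark.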
An asterisk follows results filed as active; ? = inconclusive; / = no result shown; [ ] = another dose, or the depositor's remark. Unless noted, calls follow the shape of the dose curve; as a rule, active = well fitted inhibition curve with a large enough effect; inconclusive = small, poorly fitted or top-dose-only effect; inactive = no such curve, though single readings can be large or run the other way.

SMILES	G9a inh	PI5P4K alpha inh	JMJD2A Tudor inh	HP1b chromo inh	BAZ2B inh	L3MBTL1 block
Oc1ccc(/C=C\c2cc(O)cc(O)c2)cc1	-41%[5.15 µM]	/	/	/	/	/
CCN1CCCC1CNC(=O)C(=O)Nc1ccccc1 (stereo not drawn)	23%[59 µM]	0	-17%	32%	-21%	/
CCN(CC)S(=O)(=O)c1ccc(C(=O)NCc2n[nH]c(=S)n2Cc2ccccc2)cc1	?	/	28µM*	21%	-5%	3%
CSc1nsc(SCC(=O)Nc2nncs2)n1	?	-1	-3%	-34%	-26%	/
CN(C)CCNC(=O)COc1ccc(Cl)cc1Cl	50µM*	5	?	17%	1%	11%
COc1cc2[nH]c(=S)nc(NCc3ccccn3)c2cc1OC	50µM*	-4	-23%	21%	6%	/
COc1cc(CNc2cccc3[nH]c(C(F)(F)F)nc23)cc(OC)c1	40µM*	-11	50µM*	28%	?	/
Cc1ccc([N+](=O)[O-])c(OCCCN2CCC(Cc3ccccc3)CC2)c1	/	-1	20µM*	?	/	/
CCCC(=O)NC(c1ccccc1)c1ccc2cccnc2c1O (stereo not drawn)	7%	2	45µM*	51%	25µM*	?
COc1ccc(/C=C\c2onc(C)c2S(=O)(=O)N2CCC(C(=O)Nc3cccc(Cl)c3)CC2)cc1	6%[59 µM]	/	-17%	17%	/	/
O=C(Nc1ccc(F)cc1)C(=O)c1c(O)[nH]c2ccc([N+](=O)[O-])cc12	32µM*	-3	?	-17%	?	-2%
Cc1ccc2nc(Cl)c3cc(C(=O)NCCCN(C)Cc4ccccc4)sc3c2c1	?	/	?	-10%	22µM*	/
Cc1ccccc1OCCCCn1nnc2sc3c(c2c1=O)CCC(C)C3 (stereo not drawn)	?	/	55%	118%	35%	/
O=[N+]([O-])c1ccc(-c2csc(NN=C3CCCC3)n2)cc1	50µM*	-1	-28%	18%	-1%	-3%
CC(O)/C=C/c1cccc[n+]1C (stereo not drawn)	10µM*	/	40µM*	19%	4%	-9%
CCc1ccc2oc(-c3ccc(OC)cc3)cc(=Nc3cccc(C(=O)O)c3)c2c1	?	-13	14µM*	-23%	-38%	/
CCOC(=O)c1ccc(NC(=O)CC2C(=O)OCCN2CC)cc1 (stereo not drawn)	6.3µM*	-17	-11%	19%	-49%	-8%
CC1CCc2nc3ncn(Cc4ccccc4F)c(=O)c3cc2C1 (stereo not drawn)	14%[59 µM]	/	-13%	16%[57 µM]	-2%	/
COc1cc(S(=O)(=O)N(Cc2cccnc2)Cc2cccc(OC)c2OC)ccc1-n1cnnn1	18µM*	10	1%	16%	79µM*	/
COc1ccccc1NS(=O)(=O)c1cc(NC(=O)C(C)(C)C)ccc1N1CCOCC1	7%[0.501 µM]	-2	-6%	22%	4%	-8%
CC(Sc1nn(-c2ccc(F)cc2)c(=S)s1)C(=O)c1c(N)n(C)c(=O)n(C)c1=O (stereo not drawn)	50µM*	12	-19%	0%	-13%	-2%
CC1(C)CC(=O)C(N=Nc2cc(C(F)(F)F)ccc2Cl)=C(O)C1	?	4	-35%	4%	?	-10%
Cc1cc(C)nc(SCc2csc(-c3ccccc3)n2)n1	34%[59 µM]	1	66%	116%	37%	26%
CCCc1nn2c(=O)cc(COC(=O)c3cccc(NC(=O)COc4ccccc4C)c3)nc2s1	-1%[12.7 µM]	/	-6%	18%	-22%	/
CCOc1ccc(NCc2cccn2-c2nnc(N3CCC(C(=O)NCCCN4CCCCC4)CC3)s2)cc1	40µM*	3	50µM*	?	40µM*	/
SMILES	G9a inh	PI5P4K alpha inh	JMJD2A Tudor inh	HP1b chromo inh	BAZ2B inh	L3MBTL1 block
CC(=O)NS(=O)(=O)c1ccc(NC(=O)c2ccccn2)cc1	50µM*	4	?	29%	50µM*	-8%
Cc1ccc(NC(=O)C2C3C=CC4(O3)C2C(=O)N(CCCN2CCCC(C)C2)C4C(=O)NC2CCCCC2)cc1 (stereo not drawn)	?	3	-14%	1%	1%	/
O=C(COc1ccc2ccccc2c1)N/N=C/c1ccccn1	17%[0.501 µM]	-8	?	?	9%	3%
CC(=O)Nc1ccc(S(=O)(=O)/N=C2/NC(=O)/C(=C\c3ccco3)S2)cc1	22µM*	2	-18%[11.4 µM]	19%	?	/
CCCCOc1ccc(Nc2nc(C)cc(C)c2C#N)cc1	14%[59 µM]	/	-3%	41%	30%	-12%
COCCCNC(=O)CCc1c(C)nc2nc(-c3cc(OC)cc(OC)c3)nn2c1C	-1%[59 µM]	/	-26%	19%	-16%	/
COc1ccccc1Nc1ccc(Nc2ccccc2OC)nn1	50µM*	-7	?	-17%	-34%	-6%
COc1cc(-c2c(C#N)c(N)nc3[nH]c(=S)[nH]c(=O)c23)ccc1O	71µM*	-67*	-14%	43%	-5%	/
Cn1c(=O)cc(SCC(=O)N2CCN(C3CCCCC3)CC2)c2ccccc21	/	7	-20%	3%	/	/
COC(=O)c1ccc(Nc2nnc(-c3ccc(C)c(S(=O)(=O)N4CCN(C)CC4)c3)c3ccccc23)cc1	?	/	-33%	23%	-26%	/
COc1ccc(NC(=O)N2CCCc3ccccc32)cc1	?	/	-5%	32%	11%	9%
CC(=O)Nc1ccc(NC(=O)c2ccc3c(c2)N(Cc2cccc(Cl)c2)C(=O)c2ccccc2S3=O)cc1 (stereo not drawn)	-30%[59 µM]	/	-17%	-4%	2%	/
CCOC(=O)C1CCN(Cc2cccc(Oc3ccccc3)c2)CC1	7.1µM*	4	22µM*	-19%	56µM*	1%
CCOC(=O)c1c(S(=O)(=O)NCCc2ccco2)c(C)n(C)c1C	-9%	2	-15%	14%	-38%	/
CCOC(=O)c1c(NC(=S)Nc2ccc(OC)cc2)sc2c1CCC2	-48%[59 µM]	15	-9%	?	?	-27%
COc1ccc(C(=O)NCC(=O)OCC(=O)c2ccccc2Br)cc1OC	/	1	/	/	/	/
N#C/C(=C/c1cc(Cl)c(O)c(Cl)c1)C(=O)N1CCCCC1	27%[59 µM]	-94*	-14%	26%	-4%	10%
Cc1ccn(Cc2n[nH]c(=S)n2Cc2ccccc2)n1	3.2µM*	5	8.9µM*	20%	0%	/
O=S(=O)(N/N=C\c1ccccc1O)c1ccc(Cl)cc1	?	4	-28%	14%	-25%	/
O=C1CS/C(=N/N=C2CCCC2)N1	?	0	-13%	27%	79µM*	/
